Changes are numbered by the printed parent chain; changes in the protein carry UniProt numbers. Over roughly 16,000 sequences, “ka relative to ugcaugu” has its median near 0.096; the highest 2% begin near 0.35. Many of the other results were omitted from the sample, so the highest values are more common in it than they were.
T1: RBFOX1 RRM RbFoxmut (Fox-RRM*) (Homo sapiens, UniProt Q9NWB1 109-208, R118D;E147R;N151S;E152T)
T1 sequence: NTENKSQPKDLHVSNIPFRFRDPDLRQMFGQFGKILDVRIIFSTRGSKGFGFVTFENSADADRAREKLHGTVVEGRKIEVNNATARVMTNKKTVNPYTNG

B1: UGGCCCU (DNA:RNA)
RNA: GGGAGACCGGAAUUCAGAUUGUCCUGGCCCUUUAAAUCCCGUCGUAGCCACCA
DNA 1: CAATCTGAATTCCGGTCTCCC
DNA 2: TGGTGGCTACGACGGGATT
B2: CACCGUC (DNA:RNA)
RNA: B1 RNA with U25C, G26A, G27C, C29G, C30U, U31C
DNA 1: CAATCTGAATTCCGGTCTCCC
DNA 2: TGGTGGCTACGACGGGATT
B3: GGUCUUG (DNA:RNA)
RNA: B1 RNA with U25G, G27U, C29U, C30U, U31G
DNA 1: CAATCTGAATTCCGGTCTCCC
DNA 2: TGGTGGCTACGACGGGATT
B4: GUCGGUC (DNA:RNA)
RNA: GGGAGACCGGAAUUCAGAUUGUCCGUCGGUCUUAAAUCCCGUCGUAGCCACCA
DNA 1: CAATCTGAATTCCGGTCTCCC
DNA 2: TGGTGGCTACGACGGGATT
B5: AGUCUUG (DNA:RNA)
RNA: B1 RNA with U25A, G27U, C29U, C30U, U31G
DNA 1: CAATCTGAATTCCGGTCTCCC
DNA 2: TGGTGGCTACGACGGGATT
B6: GGAUUGG (DNA:RNA)
RNA: B4 RNA with U26G, C27A, G28U, G29U, U30G, C31G
DNA 1: CAATCTGAATTCCGGTCTCCC
DNA 2: TGGTGGCTACGACGGGATT
B7: AGUCGUC (DNA:RNA)
RNA: B4 RNA with G25A, U26G, C27U, G28C
DNA 1: CAATCTGAATTCCGGTCTCCC
DNA 2: TGGTGGCTACGACGGGATT
B8: GGUCGUC (DNA:RNA)
RNA: B4 RNA with U26G, C27U, G28C
DNA 1: CAATCTGAATTCCGGTCTCCC
DNA 2: TGGTGGCTACGACGGGATT
B9: GUCUUGG (DNA:RNA)
RNA: B4 RNA with G28U, G29U, U30G, C31G
DNA 1: CAATCTGAATTCCGGTCTCCC
DNA 2: TGGTGGCTACGACGGGATT
B10: ACCAGUC (DNA:RNA)
RNA: B4 RNA with G25A, U26C, G28A
DNA 1: CAATCTGAATTCCGGTCTCCC
DNA 2: TGGTGGCTACGACGGGATT
B11: CGUCGUC (DNA:RNA)
RNA: B4 RNA with G25C, U26G, C27U, G28C
DNA 1: CAATCTGAATTCCGGTCTCCC
DNA 2: TGGTGGCTACGACGGGATT
B12: CGUCUUG (DNA:RNA)
RNA: B1 RNA with U25C, G27U, C29U, C30U, U31G
DNA 1: CAATCTGAATTCCGGTCTCCC
DNA 2: TGGTGGCTACGACGGGATT
B13: GUUGGUC (DNA:RNA)
RNA: B4 RNA with C27U
DNA 1: CAATCTGAATTCCGGTCTCCC
DNA 2: TGGTGGCTACGACGGGATT
B14: AGAGUGG (DNA:RNA)
RNA: B4 RNA with G25A, U26G, C27A, G29U, U30G, C31G
DNA 1: CAATCTGAATTCCGGTCTCCC
DNA 2: TGGTGGCTACGACGGGATT
B15: UCUGGAG (DNA:RNA)
RNA: B4 RNA with G25U, U26C, C27U, U30A, C31G
DNA 1: CAATCTGAATTCCGGTCTCCC
DNA 2: TGGTGGCTACGACGGGATT
B16: AUGUAGG (DNA:RNA)
RNA: B4 RNA with G25A, C27G, G28U, G29A, U30G, C31G
DNA 1: CAATCTGAATTCCGGTCTCCC
DNA 2: TGGTGGCTACGACGGGATT
B17: AUCUCCA (DNA:RNA)
RNA: B4 RNA with G25A, G28U, G29C, U30C, C31A
DNA 1: CAATCTGAATTCCGGTCTCCC
DNA 2: TGGTGGCTACGACGGGATT
B18: GAUAAGU (DNA:RNA)
RNA: B4 RNA with U26A, C27U, G28A, G29A, U30G, C31U
DNA 1: CAATCTGAATTCCGGTCTCCC
DNA 2: TGGTGGCTACGACGGGATT
B19: GAAUACU (DNA:RNA)
RNA: B1 RNA with U25G, G26A, G27A, C28U, C29A
DNA 1: CAATCTGAATTCCGGTCTCCC
DNA 2: TGGTGGCTACGACGGGATT
B20: CCUCACA (DNA:RNA)
RNA: B1 RNA with U25C, G26C, G27U, C29A, U31A
DNA 1: CAATCTGAATTCCGGTCTCCC
DNA 2: TGGTGGCTACGACGGGATT
B21: GCUUGUC (DNA:RNA)
RNA: B4 RNA with U26C, C27U, G28U
DNA 1: CAATCTGAATTCCGGTCTCCC
DNA 2: TGGTGGCTACGACGGGATT
B22: GGAUUGA (DNA:RNA)
RNA: B4 RNA with U26G, C27A, G28U, G29U, U30G, C31A
DNA 1: CAATCTGAATTCCGGTCTCCC
DNA 2: TGGTGGCTACGACGGGATT
B23: GUCUUGC (DNA:RNA)
RNA: B4 RNA with G28U, G29U, U30G
DNA 1: CAATCTGAATTCCGGTCTCCC
DNA 2: TGGTGGCTACGACGGGATT
B24: GUCGUCU (DNA:RNA)
RNA: B4 RNA with G29U, U30C, C31U
DNA 1: CAATCTGAATTCCGGTCTCCC
DNA 2: TGGTGGCTACGACGGGATT
B25: GUCUUGA (DNA:RNA)
RNA: B4 RNA with G28U, G29U, U30G, C31A
DNA 1: CAATCTGAATTCCGGTCTCCC
DNA 2: TGGTGGCTACGACGGGATT
B26: GUCUUAA (DNA:RNA)
RNA: B4 RNA with G28U, G29U, U30A, C31A
DNA 1: CAATCTGAATTCCGGTCTCCC
DNA 2: TGGTGGCTACGACGGGATT
B27: GGCUUGC (DNA:RNA)
RNA: B4 RNA with U26G, G28U, G29U, U30G
DNA 1: CAATCTGAATTCCGGTCTCCC
DNA 2: TGGTGGCTACGACGGGATT
B28: GUUUGUC (DNA:RNA)
RNA: B4 RNA with C27U, G28U
DNA 1: CAATCTGAATTCCGGTCTCCC
DNA 2: TGGTGGCTACGACGGGATT
B29: GUCUUGU (DNA:RNA)
RNA: B4 RNA with G28U, G29U, U30G, C31U
DNA 1: CAATCTGAATTCCGGTCTCCC
DNA 2: TGGTGGCTACGACGGGATT
B30: UCGUGCG (DNA:RNA)
RNA: B1 RNA with G26C, C28U, C29G, U31G
DNA 1: CAATCTGAATTCCGGTCTCCC
DNA 2: TGGTGGCTACGACGGGATT
B31: UCGCCAG (DNA:RNA)
RNA: B1 RNA with G26C, C30A, U31G
DNA 1: CAATCTGAATTCCGGTCTCCC
DNA 2: TGGTGGCTACGACGGGATT

target: T1, RBFOX1 RRM RbFoxmut (Fox-RRM*); experiment: EMSA; HiTS-Eq, 1 nM pool, 10 min; buffer printed only for the single-RNA assays: 10 mM Tris pH 7.5, 150 mM NaCl, 3.4 mM EDTA, 0.001% NP-40, 30 C; settings: tags: His6 N-terminal (pET28a); label: 5' 32P
Summary of the method: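 Purified wild-type or mutant RbFox RRM at increasing concentrations was equilibrated with 1 nM of 5′-radiolabelled RNA carrying 7 randomized nucleotides for 10 min in 50 µL. Unbound RNA was separated by 8% native PAGE and sequenced. Relative association constants came from read-count changes of each RNA species compared with the control reaction, normalised to the cognate motif.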

Binder | binding signal
B1 | 0.0838 KA relative to UGCAUGU
B2 | 0.0639 KA relative to UGCAUGU
B3 | 0.368 KA relative to UGCAUGU
B4 | 0.171 KA relative to UGCAUGU
B5 | 0.459 KA relative to UGCAUGU
B6 | 0.219 KA relative to UGCAUGU
B7 | 0.117 KA relative to UGCAUGU
B8 | 0.159 KA relative to UGCAUGU
B9 | 0.403 KA relative to UGCAUGU
B10 | 0.063 KA relative to UGCAUGU
B11 | 0.186 KA relative to UGCAUGU
B12 | 0.615 KA relative to UGCAUGU
B13 | 0.164 KA relative to UGCAUGU
B14 | 0.107 KA relative to UGCAUGU
B15 | 0.0838 KA relative to UGCAUGU
B16 | 0.128 KA relative to UGCAUGU

Binder | binding signal
B17 | 0.0926 KA relative to UGCAUGU
B18 | 0.0905 KA relative to UGCAUGU
B19 | 0.0832 KA relative to UGCAUGU
B20 | 0.108 KA relative to UGCAUGU
B21 | 0.248 KA relative to UGCAUGU
B22 | 0.278 KA relative to UGCAUGU
B23 | 0.502 KA relative to UGCAUGU
B24 | 0.0809 KA relative to UGCAUGU
B25 | 0.407 KA relative to UGCAUGU
B26 | 0.0967 KA relative to UGCAUGU
B27 | 0.199 KA relative to UGCAUGU
B28 | 0.305 KA relative to UGCAUGU
B29 | 0.639 KA relative to UGCAUGU
B30 | 0.147 KA relative to UGCAUGU
B31 | 0.0961 KA relative to UGCAUGU

From article PMC9911399, “Two distinct binding modes provide the RNA-binding protein RbFox with extraordinary sequence specificity”
